# Test results reported in publication PMC5540273 (PLoS ONE, 2017).
# Tests used:
# Conditions in all cases: concentration: 1 μM, replicates: in singlicate; n = 1
# AMPK-alpha1 = test system: T1, AMPK-alpha1
# T1 construct: gene PRKAA1
# AMPK-alpha2 = test system: T2, AMPK-alpha2
# T2 construct: gene PRKAA2
# ANKK1 = test system: ANKK1
# ARK5 = test system: T3, ARK5
# T3 construct: gene NUAK1
# ASK1 = test system: T4, ASK1
# T4 construct: gene MAP3K5
# ASK2 = test system: T5, ASK2
# T5 construct: gene MAP3K6
# AURKA = test system: AURKA
# AURKB = test system: AURKB
# AURKC = test system: AURKC
# AXL = test system: AXL
# BIKE = test system: T6, BIKE
# T6 construct: gene BMP2K
# BLK = test system: BLK
# BMPR1A = test system: BMPR1A
# BMPR1B = test system: BMPR1B
# BMPR2 = test system: BMPR2
# BMX = test system: BMX
# BRAF = test system: BRAF
# BRK = test system: T7, BRK
# T7 construct: gene PTK6
# BRSK1 = test system: BRSK1
# BRSK2 = test system: BRSK2
# 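Note: KINOMEscan kinase panel screen.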
SMILES,%Inh (AMPK-alpha1) [%],%Inh (AMPK-alpha2) [%],%Inh (ANKK1) [%],%Inh (ARK5) [%],%Inh (ASK1) [%],%Inh (ASK2) [%],%Inh (AURKA) [%],%Inh (AURKB) [%],%Inh (AURKC) [%],%Inh (AXL) [%],%Inh (BIKE) [%],%Inh (BLK) [%],%Inh (BMPR1A) [%],%Inh (BMPR1B) [%],%Inh (BMPR2) [%],%Inh (BMX) [%],%Inh (BRAF) [%],%Inh (BRK) [%],%Inh (BRSK1) [%],%Inh (BRSK2) [%]
COc1ccc(Nc2nccc(N3CCC(NC(=O)C(C)c4ccc(Cl)cc4)C3)n2)cc1 (stereo not drawn) [GSK1379735],0,21,0,22,10,4,0,24,49,16,25,33,19,0,4,27,0,0,7,0
Cc1ccc(NC(=O)c2ccc(Cl)cc2)cc1-c1ccc(C(=O)Nc2ccncc2)cc1 [GSK1398467],0,21,0,6,0,21,0,1,17,0,13,1,0,0,0,8,0,0,0,18
CS(=O)(=O)CCNCc1nc(-c2ccc3ncnc(Nc4ccc5c(cnn5Cc5ccccc5)c4)c3c2)cs1.Cl.Cl [GW569716],0,0,0,0,0,0,32,29,0,0,0,38,0,0,16,2,0,17,0,0
Cc1ccc(NC(=O)Nc2ccc(Cl)cc2)cc1-c1ccc(C(=O)Nc2ccncc2)cc1 [GSK1398472],3,3,12,1,11,0,0,28,10,11,18,21,0,0,0,15,43,30,0,0
COc1cccc(NC(=O)Nc2ccc(C)c(-c3ccc(C(=O)Nc4ccncc4)cc3)c2)c1 [GSK1398474],0,13,10,20,2,0,14,0,40,25,26,40,0,0,0,18,30,0,12,96.2
COc1ccc(Nc2nccc(N3CCC(NC(=O)c4cc5ccccc5s4)C3)n2)cc1 (stereo not drawn) [GSK1379738],0,3,3,19,12,11,14,0,22,7,13,0,0,0,11,0,0,0,0,0
Cc1ccc(NC(=O)Nc2ccccc2)cc1-c1ccc(C(=O)Nc2ccncc2)cc1 [GSK1398471],15,11,0,13,10,4,15,0,0,11,20,33,0,0,0,18,32,15,9,2
COc1ccc(Nc2nccc(NCCNC(=O)Nc3cc(C)ccc3C)n2)cc1 [GSK1379899],0,0,0,0,0,0,0,14,36,4,28,36,0,0,0,0,4,0,4,7
CCn1c(-c2ccccc2)nc2cnccc21 [SB-733416],0,0,0,8,28,17,0,0,30,10,28,0,0,0,10,0,49,27,0,1
Cc1nccc(-c2c(-c3ccc(F)cc3)ncn2CCCN2CCOCC2)n1.Cl [SB-282975],0,0,33,0,7,20,8,14,34,0,15,12,26,8,41,31,10,13,0,17
NS(=O)(=O)c1cccc(N/C=C2\C(=O)Nc3ccc(S(=O)(=O)Cc4c(Cl)cccc4Cl)cc32)c1 [GSK398099],0,0,0,0,3,0,26,30,0,0,0,0,0,0,8,0,0,2,0,0
Cc1ccc(NC(=O)Nc2ccc(Cl)c(C(F)(F)F)c2)cc1-c1ccc(C(=O)Nc2ccncc2)cc1 [GSK1398470],2,16,15,14,0,0,0,0,8,17,8,7,6,0,0,21,73,29,7,0
Nc1cccc(-c2ccc3c(N)n[nH]c3c2)n1 [GSK2192730],0,0,17,0,0,13,8,15,22,0,74,0,2,16,0,1,0,0,55,37
Cc1ccccc1-c1cc(-c2c[nH]nc2-c2ccccn2)ccn1 [GW680061],1,0,0,0,0,14,0,4,6,0,2,32,0,0,7,1,6,18,0,0
Fc1ccc(-c2nc[nH]c2-c2ccncc2)cc1 [SB-217360],5,0,0,0,0,0,8,33,0,0,0,25,0,0,22,0,50,0,0,0
COc1ccc(Nc2nccc(N3CCC(NC(=O)C(C)c4ccc(Cl)cc4)CC3)n2)cc1 (stereo not drawn) [GSK1379812],35,11,3,20,0,0,23,4,42,0,36,5,0,0,7,28,0,0,0,13
Cn1cncc1C(=O)NC1CCN(c2ccnc(Nc3ccc(F)cc3)n2)C1 (stereo not drawn) [GSK1379717],0,12,0,9,10,3,0,23,8,0,7,0,5,0,6,0,0,0,1,0
COc1cc2ncnc(Nc3cccc(Br)c3)c2cc1OC.Cl [GI230329],0,0,8,17,0,6,6,0,6,10,19,79,0,0,0,10,0,10,20,14
O=C(Nc1n[nH]c2nc(-c3cccs3)c(Br)cc12)C1CC1 [SB-735297],0,8,9,0,2,13,0,31,6,28,26,0,0,0,26,9,0,0,66,53
CS(=O)(=O)Cc1ccc(Nc2nccc(-c3c(-c4cccc(NC(=O)C5CCCCC5)c4)nn4ncccc34)n2)cc1 [GSK350559],2,2,0,0,0,34,9,15,49,18,1,0,0,19,24,37,20,2,0,0
COC(=O)c1cccc(NC(=O)NC2CCN(c3ccnc(Nc4ccc(F)cc4)n3)C2)c1 (stereo not drawn) [GSK1379725],0,0,0,0,0,1,0,39,34,6,20,26,0,0,0,0,0,8,0,0
